Mito fusion act: qHTS Assay for Small Molecule Inhibitors of Mitochondrial Division or Activators of Mitochondrial Fusion; S. cerevisiae fusion-defective mutant growth rescue, CellTiterGlo 48 h; AID 485298, 2010; Potency, µM (series often up to 46.1 µM), most hits filed as activators; 0.23% of 320,000 active; note: nearly all actives have a fitted effect of over 45% in size
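Luminescent cell viability in 1536-well qHTS format served as the measure of rescued growth in ts fusion-mutant S. cerevisiae cultured on non-fermentable YPEG for 48 hours at 37C.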
Abeta rescue: qHTS for compounds that reverse cellular toxicity of Amyloid beta (A-beta) peptide in yeast: Primary Screen; yeast expressing A-beta42, growth rescue, OD600, 48 h; response scale: 0% DMSO, 100% iron-clioquinol control; Potency, µM (top dose mostly 46.1 µM), hits mostly activators; 0.063% of 410,000 active; note: nearly all actives have a fitted effect of over 55% in size
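Yeast growth medium received pinned compounds, then yeast cells expressing toxic A-beta were added; plates incubated at 30 C for 48 hr. Growth read as absorbance at 600 nm, normalized to DMSO and equimolar FeCl3 plus clioquinol controls.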
TDP-43 yeast inh: qHTS of TDP-43 Inhibitors; 1.8% of 410,000 active; Potency, µM (highest dose often 46.1 µM), hits mostly activators; TDP-43 expressing yeast growth rescue, BacTiter-Glo, 24 h; AID 652104, 2013; note: nearly all actives have a fitted effect of over 50% in size
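Galactose-induced TDP-43 yeast, OD600=0.02, compound pinned; 24 hr, 30 deg C; BacTiter-Glo luminescence for growth. Inhibitors of TDP-43 toxicity read as activators.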
aSyn rescue: qHTS of alpha-syn Inhibitors | AID 652106, 2013 | Yeast expressing alpha-synuclein, growth rescue, BacTiter-Glo, 24 h | Potency, µM (series often up to 46.1 µM), most hits filed as activators | 0.14% of 370,000 active; note: nearly all actives have a fitted effect of over 65% in size
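Galactose-induced alpha-syn yeast (OD600=0.02, raffinose-pregrown) + pinned cpd, 24 hr, 30 deg C; growth by BacTiter-Glo luminescence. Growth restoration scores as activation.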
FUS yeast rescue: qHTS for Suppressors of FUS Proteinopathy: Primary screen using FUS-linked yeast assay; 0.24% of 390,000 active; Potency, µM (titrated, usually from 76.6 µM), usual class: activators; S. cerevisiae FUS-expressing, growth rescue, OD600, 24 h; note: nearly all actives have a fitted effect of over 55% in size
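Cultures pregrown in 2.5% raffinose medium are shifted to minimal medium containing 2% galactose to express toxic FUS. Compounds are tested at several concentrations. After 24hr at 30C, growth is quantified at 600 nm absorbance.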
Each line names hits and unclear results; the compound was inactive in the other large screens. Rows were chosen to be rich in hits. Some 2.2% of all compounds tested hit in one or more screens of this group. Calls come from the whole dose curve; as a rule, active = well fitted curve in the direction sought with a large enough effect; inconclusive = small, poorly fitted or top-dose-only effect, or another doubt; inactive = no such curve, though single readings can be large; an effect the other way counts as inactive or inconclusive.

COc1cccc(NC(=O)c2csc3c2CCCCC3)c1	TDP-43 yeast inh 13µM (no result: Mito fusion act, aSyn rescue)
Cc1ccc(S(=O)(=O)NCC(=O)NCC2COc3ccccc3O2)cc1C (stereo not given)	none
Cc1cc(C(=O)NNC(=S)NC(=O)/C=C/c2ccccc2Cl)n[nH]1	FUS yeast rescue 13µM
O=C(COC(=O)c1ccc2ncsc2c1)Nc1cc(Cl)ccc1F	Mito fusion act inconclusive, TDP-43 yeast inh 14µM
CCN(CC)c1nc(C(N)=O)cc(-c2ccccc2)n1	aSyn rescue 20µM
C=CS(=O)(=O)c1c2cc(OC)ccc2nc2ccc(OC)cc12	TDP-43 yeast inh 3.5µM (no result: Mito fusion act, FUS yeast rescue)
CCCC[C@@H]1C(=O)N2N=Cc3cscc3[C@H]2N2N=Cc3cscc3[C@@H]12	none (no result: Mito fusion act, Abeta rescue, TDP-43 yeast inh, aSyn rescue)
Cc1ccc(OCc2nnn(CC(=O)NS(=O)(=O)c3c(C)noc3C)c2-c2ccccc2)cc1	none (no result: Mito fusion act)
O=C(Oc1ccccc1C(=S)N1CCOCC1)c1ccc([N+](=O)[O-])cc1[N+](=O)[O-]	none
Cc1cc(C)nc(NC(=O)/C=C/c2ccc(Cl)cc2Cl)c1	TDP-43 yeast inh 7.08µM (no result: FUS yeast rescue)
COc1ccc(-c2nc(CCNS(=O)(=O)c3ccc4c(c3)OCCO4)cs2)cc1	TDP-43 yeast inh 13µM
Nc1ccn([C@@H]2O[C@H](CNCc3cnc(N4CCOCC4)s3)[C@@H](O)[C@H]2O)c(=O)n1	TDP-43 yeast inh inconclusive (no result: Mito fusion act)
COc1ccc(C(=O)N2C=Cc3ccccc3C2C(N)=O)cc1 (stereo not given)	none (no result: Mito fusion act)
COc1cc2ccccc2cc1C(=O)N1CCN(c2nc3ccc(F)cc3s2)CC1	TDP-43 yeast inh 13µM (no result: Mito fusion act, aSyn rescue)
O=C(OCC(=O)C12CC3CC(CC(C3)C1)C2)c1ccc(O)cc1	TDP-43 yeast inh 11.2µM (no result: Mito fusion act)
O=C(NC1CC(=O)N(c2ccc(Cl)cc2)C1)C1CC1 (stereo not given)	none
Cc1nn(C(=O)COc2ccc(Cl)cc2)c(C)c1Sc1ccccc1	none (no result: Mito fusion act, aSyn rescue)
O=C(NCc1cccc(Cl)c1)O[C@H]1CC[C@@]23CCCN2C(=O)CCC[C@H]3C1	none (no result: Mito fusion act, Abeta rescue, TDP-43 yeast inh, aSyn rescue)
CC1(c2nnc(-c3cccc(Cl)c3)o2)CC(c2ccccc2F)=NO1 (stereo not given)	aSyn rescue inconclusive (no result: Mito fusion act)
C#CCNC(=O)C[C@H]1C(=O)N(CCc2ccc(Cl)cc2)C2=CCCC[C@@]21C(=O)OCC	none (no result: Mito fusion act, Abeta rescue, TDP-43 yeast inh, aSyn rescue)
COc1ccccc1CNC(=O)COc1ccccc1C	TDP-43 yeast inh inconclusive
Cc1cccc(N2CCN(C(=O)c3ccccc3NC(=O)C3=CSCCO3)CC2C)c1 (stereo not given)	TDP-43 yeast inh inconclusive
CC1(C)Oc2ccc(NC(=O)C3COc4ccccc4O3)cc2O1 (stereo not given)	TDP-43 yeast inh 10µM
COc1ccc(N2CCN(C(=O)CSc3nnc4c(C)cc5ccc(C)c(C)c5n34)CC2)cc1	TDP-43 yeast inh 14.1µM, FUS yeast rescue inconclusive
O=C(Nc1ccccc1)c1cc(C2CCCCN2C(=O)CCCc2ccccc2)on1 (stereo not given)	FUS yeast rescue inconclusive (no result: Mito fusion act)
O=C1CCC2(CCC(c3ccccc3)CC2)N1CCCO (stereo not given)	none (no result: Mito fusion act, Abeta rescue, TDP-43 yeast inh, aSyn rescue)
COc1ccc([N+](=O)[O-])cc1NC(=O)C(C)OC(=O)CSC(C)C(=O)Nc1cc(C)on1 (stereo not given)	none
CCOC(=O)c1ccc(NC(=O)Cn2ncc(Cl)c(Cl)c2=O)cc1	none
Cn1cc(/C=N/NC(N)=S)c2ccccc21	none
CCCCOc1ccc(C(=O)N2CCC(c3nc4ccccc4o3)CC2)cc1	TDP-43 yeast inh 28µM (no result: Mito fusion act, aSyn rescue)
COc1cc(-n2c(C)nc3cc(C(=O)N4CCN(C(C)=O)CC4)ccc32)cc(OC)c1OC	none (no result: Mito fusion act, Abeta rescue, TDP-43 yeast inh, aSyn rescue)
Cn1nc(-c2ccc(Cl)cc2)c2cc(C(=O)NCC3CCCO3)sc21 (stereo not given)	TDP-43 yeast inh 22µM, aSyn rescue inconclusive
COC(=O)[C@@]1(Cc2ccc(F)cc2)[C@H]2c3cc(C(=O)N(C)C)n(CCF)c3C[C@H]2CN1C(=O)c1ccccc1	TDP-43 yeast inh inconclusive, aSyn rescue inconclusive (no result: Mito fusion act)
